Calls of active or inactive are those of the source. How the calls were made is not given here.
Assay: anti-respiratory syncytial virus activity – HEp-2 cells, set 2, counter-screen for VEEV inhibitor project (AID 651932)
Settings: RSV cytopathic effect inhibition; series mostly up to 25 µM

Q: With `CCN1CCN(Cc2nc3ccc([N+](=O)[O-])cc3c(=O)n2-c2ccccc2F)CC1` as the compound, how does the outcome read?
A: inactive

Q: For `CCN1CCN(C)CC1=Nc1ccc([N+](=O)[O-])cc1C(=O)Nc1ccccc1`, which outcome is on record?
A: inactive

Q: Which outcome does the source give for `CN1CCN(C)C(=Nc2ccc([N+](=O)[O-])cc2C(=O)Nc2ccccc2)C1` here?
A: inactive

Q: With `COc1ccc(NC(=O)c2cc([N+](=O)[O-])ccc2N=C2CN(C)CCN2C)cc1` as the compound, how does the outcome read?
A: inactive

Reference: PubChem BioAssay AID651932 (Southern Research Specialized Biocontainment Screening …, 2012)
